Data on eleven molecules can be found in PubChem BioAssay (NCI).

This is part of a sample that, as a whole, favours compounds with a hit. Of some 83,000 tested, about 20% had one in any assay.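 96-well plates, one dose, 48 hours. Percent growth reported; active if below 10.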 A number with no mark means an inactive call. Active and inactive are the calls of the source.

For the assay, the system named is SK-OV-3 ovarian. As to the kind of experiment: NCI-60 one-dose screen, 48 h (100 = growth as untreated, 0 = no growth, -100 = all killed). The conditions noted are these: 10 µM unless noted.
Take `CCCc1n(Cc2ccc3ccccc3c2)cc[n+]1Cc1ccc2ccccc2c1`: the growth is 6.89% (active). As to `CC(=O)OCC(=O)[C@@]1(O)CC[C@H]2[C@@H]3CCC4=CC(=O)CC[C@]4(C)[C@@]3(F)[C@@H](O)C[C@@]21C`, the growth is 63.7%. In the case of `COC(=O)[C@H](Cc1cnc[nH]1)NC(=O)[C@@H](NC(=O)Nc1cc(C(F)(F)F)cc(C(F)(F)F)c1)C(C)C`, the growth was -100% [100 µM] (active). Then `COc1ccccc1-n1c(-c2ccc(O)cc2C)cn2c3c(=O)[nH]c(=O)n(C)c3nc12`, with 65.8%. Then `Nc1nc(Nc2ccccc2SSc2ccccc2Nc2nc(N)nc(-c3cccc(Cl)c3)n2)nc(-c2cccc(Cl)c2)n1`, with 133%; and `COc1ccc2c(c1)C(=Nc1cc(OC)c(OC)c(OC)c1)C(=O)N2`, with 97.4%; and `CC1C(=O)NC2=Nc3ccccc3C(=O)NN21` (stereo unspecified), with 105%. Consider `CC1c2ccccc2-c2ccccc2N1C` (stereo unspecified), for which the growth was 101%. Then `CCC(C)C1NC(=O)C(CCNCS(=O)(=O)O)NC(=O)C(NC(=O)C(CCNCS(=O)(=O)O)NC(=O)C(NC(=O)C(CCNCS(=O)(=O)O)NC(=O)CCCCC(C)C)C(C)O)CCNC(=O)C(C(C)O)NC(=O)C(CCNCS(=O)(=O)O)NC(=O)C(CCNCS(=O)(=O)O)NC(=O)C(C(C)CC)NC1=O` (stereo unspecified), with 40.3%.

On to `O=C(N/N=C/c1ccc(Cl)cc1Cl)c1ccccc1Nc1cccc(C(F)(F)F)c1`, for which the growth was 97.4%. As to `COc1cnc2c(c1)C(=O)c1c-2n(CCCN2CCNCC2)c(=O)c2cc(F)ccc12`, the growth is -12.7% (active).
